Bioassay records from PubChem.
Giardia FBPA inh – Giardia lamblia aldolase inhibition | 290,000 compounds, 0.71% hits | A8B2U2 | purified Giardia FBPA | Potency, µM (series often up to 59.6 µM), without a hit: at the highest dose activity, negative = inhibition, usual class: inhibitors | AID 2451; note: potency is the fitted concentration of half-maximal effect; % is set by controls: 0 for no effect and ±100 for the full control effect; nearly all actives have a fitted effect of over 55% in size
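40 nM FBPA preincubated 10 min at RT with compound (up to 57.5 uM final), then substrate plus GAPDH/TPI/NAD/arsenate coupling and diaphorase/resazurin added. Fluorescence read after 20 min at RT, 525/598 nm.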
Cycloheximide cs – affects cycloheximide protein synthesis inhibition readout, counter-screen; cell reporter, cycloheximide protein synthesis inhibition counterscreen; AID 2314; max response, %; 300,000 compounds, 12% hits; in the data active = max response mostly above about 13%, no sharp cut-off; inactive = mostly below about 14%; note: read at 38.3 µM for the half of the compounds with a filed dose; 0% is about no effect
NS1 function inh – inhibitors of influenza NS1 protein function. Potency, µM (titrated, usually from 46.1 µM), without a hit: at the highest dose activity, positive = more growth. 270,000 compounds, 0.4% hits; calls by dose curve; note: potency is the fitted concentration of half-maximal effect; actives are rising curves; nearly all actives have a fitted effect of over 50% in size
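Growth recovery, yeast-based: influenza A NS1 expressed in S. cerevisiae causes slow growth, and suppressors are detected by OD600. The parent strain without NS1 is used as positive control.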
Shiga toxin inh – Shiga toxin inhibition; inhibition, % at 38.7 µM; Vero cells, Shiga toxin protein synthesis inhibition reporter; 290,000 compounds, 9.2% hits; in the data active = inhibition mostly above about 28%, no sharp cut-off; inactive = mostly below about 43%; note: 0% is about no effect
LmPK inhibitor – LmPK (Leishmania mexicana) enzyme inhibition | purified LmPK, Kinase-Glo ATP luminescence, 1 h | AID 1721 | 290,000 compounds, 0.37% hits | Potency, µM (titrated, usually from 57.5 µM), for the others: at the highest dose activity change, negative = inhibition, usual class: inhibitors; note: potency is the fitted concentration of half-maximal effect; % is set by controls: 0 for no effect and ±100 for the full control effect
Target sequence (Q27686 whole entry, looked up): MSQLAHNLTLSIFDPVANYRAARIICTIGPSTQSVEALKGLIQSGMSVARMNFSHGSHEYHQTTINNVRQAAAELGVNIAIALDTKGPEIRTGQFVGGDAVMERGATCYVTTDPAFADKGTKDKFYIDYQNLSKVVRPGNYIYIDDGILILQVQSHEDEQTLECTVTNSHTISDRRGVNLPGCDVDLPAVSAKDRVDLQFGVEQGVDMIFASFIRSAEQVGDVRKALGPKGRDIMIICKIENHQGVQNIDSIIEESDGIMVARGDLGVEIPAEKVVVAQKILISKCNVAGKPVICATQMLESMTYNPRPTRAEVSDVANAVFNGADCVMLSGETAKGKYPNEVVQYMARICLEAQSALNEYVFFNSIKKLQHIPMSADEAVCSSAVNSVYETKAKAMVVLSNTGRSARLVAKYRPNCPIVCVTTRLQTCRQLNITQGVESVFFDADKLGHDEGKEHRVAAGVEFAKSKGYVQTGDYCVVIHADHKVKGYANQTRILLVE
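Screened at intermediate enzyme activity to detect both inhibitors and activators: LmPK at 0.1 nM, with a 0.5 nM enzyme column as activation reference. PEP 0.5 mM, ADP 0.1 mM; ATP detected by luminescence after 1 h.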
Active calls of the source: *; ? = inconclusive; / = no result shown; [ ] = remark or other dose. Only some compounds are listed: those with a hit (about 14% of all), similar ones and a draw of the others. Unless noted, calls come from the whole dose curve; as a rule, active = well fitted curve in the direction sought with a large enough effect; inconclusive = small, poorly fitted or top-dose-only effect, or another doubt; inactive = no such curve, though single readings can be large; an effect the other way counts as inactive or inconclusive.

SMILES | Giardia FBPA inh | Cycloheximide cs | NS1 function inh | Shiga toxin inh | LmPK inhibitor
O=C(c1csnn1)N1CCC[C@@]2(CCN(Cc3cc(C(F)(F)F)cc(C(F)(F)F)c3)C2)C1 | 1.5% | / | / | / | /
O=C(O)c1cc(NN=Nc2cccc([N+](=O)[O-])c2)cc([N+](=O)[O-])c1 | -13.3% | -2.3 | 1.6% | -6.1 | -2.9%
CC(C)n1cnc2cc(NCc3ccccc3O)ccc21 | -1.7% | 51.7* | -1.3% | 86.2* | 0.6%
N/C(=N\OC(=O)Cc1ccccc1)c1ccncc1 | 3.5% | 1.5 | -1.5% | 31.6 | 3.3%
CCC1=NN(C(=O)c2ccc(C)cc2)C(O)(c2ccc(Br)cc2)C1 (stereo unspecified) | 9.6% | 39.1* | -14.7% | 44.2* | 0.9%
CN(/N=C/c1ccccc1O)C(=S)c1ccccc1 | 18.2% | 24.7* | -6.4% | 77.0 | 0.8%
COc1cc(NC(=O)CN(C)CCOc2ccccc2)c(C)cc1[N+](=O)[O-] | 2.6% | -1.4 | -3.8% | -5.4 | 1.9%
CN(C)C1C(=O)C(C(N)=O)=C(O)[C@@]2(O)C(=O)C3=C(O)c4c(O)ccc(Cl)c4C(O)[C@H]3C[C@@H]12 (stereo partly specified) | -14.7% | / | / | / | /
CN(C)c1ccc(Nc2nc(-c3cccnc3)cs2)cc1 | -4.6% | 51.6* | 1.5% | 59.0* | -17.7%
CCn1c(=NC(=O)c2ccco2)sc2cccc(F)c21 | -17.7% | 33.7* | -12.6% | 100.8* | 1.6%
CCCCNN | / | / | -2.8% | / | /
COC(=O)c1ccccc1-n1c(C)nc(=O)c(-c2ccccc2)c1C | 5.9% | -2.6 | 2.7% | -10.1 | -1.0%
Cn1cccc1C(=O)N1CCC2(CC1)CN(c1ccncc1)C2 | 0.4% | / | / | / | /
COc1ccc(/C(C)=N/NC(=O)CNC(=O)C2COc3ccccc3O2)c(OC)c1 (stereo unspecified) | 7.9% | -1.5 | -1.0% | 17.4 | 4.5%
COC(=O)CCCCCc1ccc(C(C)=O)s1 | 12.3% | 11.8* | -6.7% | 11.2 | -2.1%
CC1(C)C2CCC1(CS(=O)(=O)N1CCCc3ccccc31)C(=O)C2 (stereo unspecified) | 0.3% | 18.1* | -23.0% | 22.2 | -7.6%
O=C(CSc1ccccn1)Nc1nc2ccccc2s1 | -0.6% | 27.8* | 6.8% | 19.0 | 2.8%
O=C(Nc1cccc(S(=O)(=O)N2CCCCC2)c1)c1ccc2ncsc2c1 | -12.3% | 85.6* | 4.5% | 88.6* | 4.5%
Cc1ccc(-c2cc(-c3cccc(F)c3)n[nH]2)c(O)c1 | -1.8% | 31.1* | -86.0% | 75.6* | -0.4%
CCN1C(=O)[C@H]2[C@H]3[C@H](O)[C@H](O)C/C(=N/O[C@@H](C)c4cn([C@H]5COC[C@H]5O)nn4)[C@@H]3CC[C@@H]2C1=O | -4.3%[12.9 µM] | / | / | / | /
Oc1ccc(-c2csc(-c3ccccc3)n2)cc1O | ? | 32.7* | -198.9% | 71.3* | -5.9%
C=C(C)C(O)/C=C/c1ccc(C(F)(F)F)cc1 (stereo unspecified) | 1.5% | / | / | / | /
CCN1CCN(C(=O)/C=C/c2c(F)cccc2Cl)CC1 | -0.4% | 10.1 | -5.1% | 14.9* | -3.3%
COc1ccc(NC(=O)c2ccccc2NS(=O)(=O)c2ccc(CNC(C)=O)cc2)c(OC)c1 | -5.6% | -4.5 | 7.1% | -12.4 | 10.5%
Cc1ccc2nc(-c3ccc(NC(=O)CSc4nc(N)cc(=O)[nH]4)cc3)sc2c1 | 1.5% | 30.3* | ? | 94.0* | -0.1%
SMILES | Giardia FBPA inh | Cycloheximide cs | NS1 function inh | Shiga toxin inh | LmPK inhibitor
O=C(CNS(=O)(=O)c1ccc(Br)cc1)N1CCN(Cc2ccccc2)CC1 | / | 1.4 | 5.6% | -12.7 | -0.8%
CCCCN1c2ccccc2N(CCCO)c2cc(C)nnc21 | -4.6% | 13.7* | -247.8% | 23.1 | -2.8%
CC1=C(C(=O)Nc2cccc(C(=O)NC(C)c3ccccc3)c2)SCCO1 (stereo unspecified) | 6.5% | 0.5 | -11.2% | -4.8 | -0.5%
Cc1c(C(=O)Nc2ccncc2)oc2ccccc12 | -5.4% | 34.8* | -84.6% | 51.6 | -1.5%
C/C(=N\NC(=O)c1ccc(NS(=O)(=O)c2cccs2)cc1)c1ccc(C(C)(C)C)cc1 | -8.3% | -0.9 | 0.3% | -3.4 | 0.3%
Cc1cc(=O)oc2cc(O)c(CN(C)CC(=O)O)cc12 | / | / | 0.0% | / | /
CCS(=O)(=O)c1nc(S(=O)(=O)c2ccc(C)cc2)c(N2CCN(C)CC2)s1 | / | 1.3 | -11.5% | 1.3 | -0.1%
CCc1ccc(C(=O)NCc2ccc(Cl)cc2Cl)cc1 | -0.1% | 14.3 | -31.5% | 47.0 | -0.1%
CCN1/C(=N\N)c2cccc3cccc1c23 | 9.98µM* | -6.0 | 6.0% | -4.9 | -11.9%
Cc1nc(-c2ccc(O)c(O)c2)cs1 | ? | -1.0 | -11.6% | -7.6 | -0.7%
C[C@H](NC(=O)[C@@H]1Cc2ccccc2CN1)C(=O)NC1CCCCC1 | -21.2% | 6.5 | -7.5% | -14.5 | -1.4%
COc1cccc(OC)c1C1=Nn2c(nnc2-c2ccccc2C)SC1 | 5.3% | 7.3 | / | 6.5 | /
COCCn1c(C)cc(C2=NNC(=NC3CC3)SC2)c1C | -15.5% | -16.0 | / | -36.7 | ?
CC(=O)Nc1ccc(OCc2ccc(S(=O)(=O)Cc3ccccc3)cc2)cc1 | 9.0% | -3.1 | 1.9% | 2.6 | -0.9%
Nc1cccc(CCc2ccncc2)c1 | 7.3% | 0.2 | -8.9% | -3.2 | -4.2%
O=S1(=O)C=C(Sc2nc3cc(Cl)ccc3o2)c2ccccc21 | 0.0% | 18.2* | 8.7% | 39.8 | 1.7%
COc1cc(C=O)ccc1OCCCOc1ccccc1C(=O)O | / | -8.0 | 11.6% | -26.7 | -0.5%
CN1CCN(C(=O)c2c(NC(=O)c3ccco3)sc3c2CCC(C(C)(C)C)C3)CC1 (stereo unspecified) | 4.7% | 5.5 | ? | 26.3 | 1.7%
CCCCOc1ccc(C(=O)Nc2cccc(C)n2)cc1 | -1.5% | 43.2* | -107.7% | 73.6* | ?
O=C(NCCCCc1ccccc1)c1ccc(Br)o1 | 2.9% | 18.2* | -39.5% | 14.7 | -4.0%
COc1ccc(NC(=O)c2ccc(COc3ccc(C)cc3)o2)cc1 | 0.5% | 34.3* | -8.7% | 73.3* | 10.3%
CC(C)C(OC(=O)CN1C(=O)c2ccccc2C1=O)C(=O)NC1CCCC1 (stereo unspecified) | -3.8% | -7.3 | 5.2% | -4.1 | -0.8%
Cc1cc(SCc2ccc(Br)cc2)nc(=O)[nH]1 | 10.7% | 39.9* | 4.2% | 18.8 | 0.4%
CC[C@H](C)[C@H](NC(=O)[C@H](CC(C)C)NC(=O)[C@H](CC(N)=O)NC(=O)[C@@H](NC(=O)[C@@H](N)Cc1ccc(O)cc1)[C@@H](C)CC)C(=O)N[C@@H](Cc1ccc(O)cc1)C(=O)N[C@@H](CCCN=C(N)N)C(=O)N[C@@H](CC(C)C)C(=O)N[C@@H](CCCN=C(N)N)C(=O)N[C@@H](Cc1ccc(O)cc1)C(N)=O | 3.0% | -1.9 | / | -3.0 | /
COc1ccc(N2C(=O)CC(C)(C)CC2=O)cc1OC | 8.0% | 2.8 | -0.9% | -6.6 | -3.6%
SMILES | Giardia FBPA inh | Cycloheximide cs | NS1 function inh | Shiga toxin inh | LmPK inhibitor
O=C(O)CSc1cc(NS(=O)(=O)c2ccc(Cl)cc2)c2ccccc2c1O | 3.98µM* | 14.4 | -40.2% | 18.2 | ?
CNC(=O)COc1coc(CN2CCN(c3ccccc3F)CC2)cc1=O | / | 1.7 | 1.8% | -4.1 | -8.9%
CC(C)c1ccccc1S(=O)(=O)c1cc(N)c2ncccc2c1[N+](=O)[O-] | -12.2% | / | / | / | /
CCOP(=O)(OCC)C(Nc1cccc([N+](=O)[O-])c1)c1ccc(OC)cc1 (stereo unspecified) | -0.5% | 0.9 | -6.6% | 6.4 | 4.5%
CC(CN1CCOCC1)OC(=O)c1ccccc1Cl (stereo unspecified) | ? | 10.1* | 14.8% | 9.1 | -1.9%
C/C(=N\NC(=O)Nc1ccccc1)c1ccccc1 | 4.9% | 20.1* | -18.6% | 32.2 | -4.8%
